# Measured values as given in article PMC8384837, “Expanding the binding specificity for RNA recognition by a PUF domain”.
# Legend:
# Test in all cases: yeast three-hybrid, YBZ-1, SC-Leu-His + 0.5 mM 3-AT, 4 days
# Details in all cases: tags: N-Gal4 AD-HA kept; label: inside an RPR1-promoter hybrid RNA with tandem MS2 sites; ssRNA
# PUM1 PUF domain R5-RAQ = PUM1 PUF domain R5-RAQ (Homo sapiens, UniProt Q14671 828-1176, C1007R;R1008A)
# Procedure, shortened: (§1)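 Pumilio-1 PUF domain libraries, randomized at the three base-contacting residues of each repeat, were co-expressed with matching RNA elements from a centromeric plasmid in strain YBZ-1, which carries a LexA–MS2 coat fusion and a HIS3 reporter. Transformants grew for four days on SC-Leu (input) or on SC-Leu-His + 0.5 mM 3-AT (selection), and the repeat regions were PCR-amplified and Illumina-sequenced. The interaction score is the log change in variant frequency from input to selection. That logarithm is base 2, with a pseudocount of 1 where a variant was absent.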
# PUM1 PUF domain R4-RFP = PUM1 PUF domain R4-RFP (Homo sapiens, UniProt Q14671 828-1176, N971R;H972F;Q975P)
# Procedure, shortened: as §1
# PUM1 PUF domain R5-KCL = PUM1 PUF domain R5-KCL (Homo sapiens, UniProt Q14671 828-1176, C1007K;R1008C;Q1011L)
# Procedure, shortened: as §1
# PUM1 PUF domain R3-FYG = PUM1 PUF domain R3-FYG (Homo sapiens, UniProt Q14671 828-1176, C935F;R936Y;Q939G)
# Sequence of PUM1 PUF domain R3-FYG (Q14671 828-1176 C935F/R936Y/Q939G): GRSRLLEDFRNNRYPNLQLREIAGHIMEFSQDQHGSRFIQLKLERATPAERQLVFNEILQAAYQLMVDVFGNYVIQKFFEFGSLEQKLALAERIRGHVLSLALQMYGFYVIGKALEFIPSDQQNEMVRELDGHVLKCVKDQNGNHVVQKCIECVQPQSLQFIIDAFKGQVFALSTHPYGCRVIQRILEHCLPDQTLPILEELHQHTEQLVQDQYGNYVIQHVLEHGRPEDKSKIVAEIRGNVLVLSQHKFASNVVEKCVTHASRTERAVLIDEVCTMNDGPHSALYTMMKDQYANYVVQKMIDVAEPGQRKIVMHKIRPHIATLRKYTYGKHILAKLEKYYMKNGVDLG
# Procedure, shortened: as §1
# PUM1 PUF domain R6-FRS = molecular target: T1, PUM1 PUF domain R6-FRS (Homo sapiens, UniProt Q14671 828-1176, N1043F;Y1044R;Q1047S)
# T1 sequence: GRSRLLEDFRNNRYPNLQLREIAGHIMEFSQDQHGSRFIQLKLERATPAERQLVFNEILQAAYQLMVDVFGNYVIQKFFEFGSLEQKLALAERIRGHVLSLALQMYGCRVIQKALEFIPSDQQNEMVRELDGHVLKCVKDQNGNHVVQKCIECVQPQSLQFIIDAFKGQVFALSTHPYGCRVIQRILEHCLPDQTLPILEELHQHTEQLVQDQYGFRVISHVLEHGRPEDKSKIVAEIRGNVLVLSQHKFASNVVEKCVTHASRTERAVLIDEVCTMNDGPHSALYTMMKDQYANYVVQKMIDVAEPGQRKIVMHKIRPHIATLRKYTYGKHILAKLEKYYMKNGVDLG
# Procedure, shortened: as §1
# PUM1 PUF domain R5-MYR = PUM1 PUF domain R5-MYR (Homo sapiens, UniProt Q14671 828-1176, C1007M;R1008Y;Q1011R)
# Procedure, shortened: as §1
# PUM1 PUF domain R2-EWL = PUM1 PUF domain R2-EWL (Homo sapiens, UniProt Q14671 828-1176, N899E;Y900W;Q903L)
# Procedure, shortened: as §1
# PUM1 PUF domain R3-FCM = PUM1 PUF domain R3-FCM (Homo sapiens, UniProt Q14671 828-1176, C935F;R936C;Q939M)
# Procedure, shortened: as §1
# PUM1 PUF domain R5-SPR = PUM1 PUF domain R5-SPR (Homo sapiens, UniProt Q14671 828-1176, C1007S;R1008P;Q1011R)
# Procedure, shortened: as §1
# PUM1 PUF domain R5-MKC = PUM1 PUF domain R5-MKC (Homo sapiens, UniProt Q14671 828-1176, C1007M;R1008K;Q1011C)
# Procedure, shortened: as §1
# Sequence of PUM1 PUF domain R5-RAQ (Q14671 828-1176 C1007R/R1008A): as the sequence (Q14671 828-1176 C935F/R936Y/Q939G) above, with F108C, Y109R, G112Q, C180R, R181A counted along it
sequence,measurement,setting,value
GGCUAGAACUAGUGGAUCCCCCGGCGCCCGGCGGCUCGAGCCCGGGUAAGUGUAAAUAGUCUGCAUGCCGCCGGGCGCCAUGCCUGCAGGUCGACUCUAGAAAACAUG,binding signal,PUM1 PUF domain R5-RAQ,1.44 log2 enrichment (interaction score)
same,binding signal,PUM1 PUF domain R4-RFP,6.66 log2 enrichment (interaction score)
same,binding signal,PUM1 PUF domain R5-KCL,2.45 log2 enrichment (interaction score)
same,binding signal,PUM1 PUF domain R3-FYG,4.62 log2 enrichment (interaction score)
same,binding signal,PUM1 PUF domain R6-FRS,2.9 log2 enrichment (interaction score)
same,binding signal,PUM1 PUF domain R5-MYR,2.55 log2 enrichment (interaction score)
GGCUAGAACUAGUGGAUCCCCCGGCGCCCGGCGGCUCGAGCCCGGGUAAGUGUAAAAAGUCUGCAUGCCGCCGGGCGCCAUGCCUGCAGGUCGACUCUAGAAAACAUG,binding signal,PUM1 PUF domain R2-EWL,6.51 log2 enrichment (interaction score)
GGCUAGAACUAGUGGAUCCCCCGGCGCCCGGCGGCUCGAGCCCGGGUAAGUGUAAGUAGUCUGCAUGCCGCCGGGCGCCAUGCCUGCAGGUCGACUCUAGAAAACAUG,binding signal,PUM1 PUF domain R3-FYG,7.3 log2 enrichment (interaction score)
same,binding signal,PUM1 PUF domain R3-FCM,4.3 log2 enrichment (interaction score)
GGCUAGAACUAGUGGAUCCCCCGGCGCCCGGCGGCUCGAGCCCGGGUAAGUGUCAAUAGUCUGCAUGCCGCCGGGCGCCAUGCCUGCAGGUCGACUCUAGAAAACAUG,binding signal,PUM1 PUF domain R5-RAQ,4.49 log2 enrichment (interaction score)
same,binding signal,PUM1 PUF domain R5-KCL,3.63 log2 enrichment (interaction score)
same,binding signal,PUM1 PUF domain R5-SPR,5.38 log2 enrichment (interaction score)
GGCUAGAACUAGUGGAUCCCCCGGCGCCCGGCGGCUCGAGCCCGGGUAAGUGUAAUUAGUCUGCAUGCCGCCGGGCGCCAUGCCUGCAGGUCGACUCUAGAAAACAUG,binding signal,PUM1 PUF domain R3-FYG,5.45 log2 enrichment (interaction score)
GGCUAGAACUAGUGGAUCCCCCGGCGCCCGGCGGCUCGAGCCCGGGUAAGUGUAUAUAGUCUGCAUGCCGCCGGGCGCCAUGCCUGCAGGUCGACUCUAGAAAACAUG,binding signal,PUM1 PUF domain R4-RFP,3.26 log2 enrichment (interaction score)
GGCUAGAACUAGUGGAUCCCCCGGCGCCCGGCGGCUCGAGCCCGGGUAAGUGUUAAUAGUCUGCAUGCCGCCGGGCGCCAUGCCUGCAGGUCGACUCUAGAAAACAUG,binding signal,PUM1 PUF domain R5-MKC,2.53 log2 enrichment (interaction score)
same,binding signal,PUM1 PUF domain R5-RAQ,4.06 log2 enrichment (interaction score)
